According to ChEMBL document CHEMBL3988442, “University of Dundee, Small-Polar-MMV Screening Library” (2021):
The whole screen tested about 53,000 compounds, of which about 900 (1.7%) showed an effect of 50% or more. The sample holds strong results, similar compounds and a random draw of the others, so the mix is not that of the screen.

system: Mycobacterium tuberculosis; assay: Cornell - Phenotypic assay to identify agents that inhibit growth of Mycobacterium tuberculosis; format: functional; set-up: scale not given: direction of the effect not stated beside the values; conditions: 10 mM as filed; unlikely as a test dose

SMILES | Percent Effect [%]
Cc1nc(N2CCCC2)nc(C)c1NS(C)(=O)=O | 7.192
CC(C)c1nn(C)c(N(C)C)c1CNC1CCN(CC2CC2)CC1 | 58.14
CCc1n[nH]c(C(=O)NCCn2nccc2C)c1C | -14.26
CNC(=O)C1(C)CN(c2nnc(C)c3ccccc23)CCO1 (centres undefined) | 14
CS(=O)(=O)c1cccc(OCC(=O)N2CCCC2c2ccc[nH]2)c1 (centres undefined) | 58.54
CN(C)C(=O)c1cncnc1-c1ccc(CNC(=O)C2CC2)cc1 | 37.26
Cn1ncc2c1CCCN(C(=O)C1CCCC1)C2 | 10.97
Nc1cc(-c2cccs2)nn(CC(=O)NCC2CCCCC2)c1=O | 91.2
Cc1cnn(CC2CCCN2C(=O)CCc2nc3ccccc3[nH]2)c1 (centres undefined) | 16.22
NC(=O)C1=NN2C(=NS(=O)(=O)c3ccccc32)N1 | 18.26
COCc1nc(C(=O)N2CCCC(n3nc(C)cc3C)C2)cs1 (centres undefined) | -24.43
CCCN(CCC)c1ncc(S(=O)(=O)c2ccc(OC)cc2)c(N)n1 | 26.01
O=C(CNc1ccc(OC2CCOC2)cc1)NCc1ccco1 (centres undefined) | 37.67
CNc1[nH]nc(N)c1C(=O)Nc1ccccc1 | -18.4
Cc1ccc(CSc2nc(N)cc(NCC(=O)N3CCNCC3)n2)cc1 | -47.88
Cc1c(CN2CCC(C(=O)O)(n3cccn3)CC2)oc2ccccc12 | -1.551
CCN1CC(C(=O)N(C)Cc2cc3cc(F)ccc3[nH]2)CC1=O (centres undefined) | 42.66
COc1ncc(-c2c(C#N)c(N)nc3c2CCc2[nH]ccc2-3)cn1 | 19.25
Cc1nc(C)c(C(=O)N2CCc3nnc(C4CCCCN4C)n3CC2)s1 (centres undefined) | 54.31
O=C1CO[C@H]2CN(Cc3cccc(F)c3F)C[C@@H]2N1C1CCOCC1 | -21.84
COc1ccc(C2SCC(=O)Nc3n[nH]cc32)c(OC)c1OC (centres undefined) | -14.08
Cc1ccc(N2N=C(C(=O)O)S(=O)(=O)c3cccnc32)cc1 | 51.3
O=C(O)C(F)(F)F.O=C1CC(c2ccncc2)C2(CCN(C(=O)c3ccc[nH]3)CC2)N1 (centres undefined) | -25.12
CC(Nc1cccc(COCc2ccco2)c1)C(=O)NC(N)=O (centres undefined) | 25.61
O=C(Cc1cccs1)NCc1ccnc(C2CCCOC2)n1 (centres undefined) | 6.218

SMILES | Percent Effect [%]
CC(=O)Nc1nc(CN2CCn3c(C)nnc3C2)cs1 | -12.41
CCc1c(C)nc2cc(C3CCN(Cc4ccc(F)cc4)C3)nn2c1O (centres undefined) | -30.4
CCCc1cc(=O)[nH]c(-n2nc(C3CC3)cc2N)n1 | 107.6
CCOCC(=O)N1CCc2nc(C)nc(NC(C)C)c2CC1 | -12.05
O=C(Nc1ccnc(OC2CCOC2)c1)c1ccc(F)cc1Cl (centres undefined) | 1.296
O=C(c1cc(-n2cccn2)ccn1)N(CC1CCC1)CC(F)(F)F | 16.8
O=C(c1cscn1)N1CC[C@H]2[C@@H]1CCC(=O)N2c1ccccc1 | 102.6
Nc1nc2c(s1)C(c1c(F)cccc1Cl)CC(=O)N2 (centres undefined) | 103.5
Cc1cc(C)nc(Nc2nccnc2C2CCCN(C(C)C)C2)n1 (centres undefined) | 29.5
CN1CCN(C(=O)c2cc(-c3cnc(N4CCCC4)nc3)cn2C)CC1 | 2.355
Cc1cccc(CN2CCCCC23CCNC3)n1.O=C(O)C(F)(F)F.O=C(O)C(F)(F)F (centres undefined) | 9.569
Cc1cnc(N2CCOC3(CCCN(C(=O)C(C)C)C3)C2)nc1 (centres undefined) | 8.771
O=C(O)C(F)(F)F.c1coc(CN2CCc3nnc(COc4cncnc4)n3CC2)c1 | 21.79
Cc1nn(C)c2nc(N(C)CCN(C)C3CCCC3)sc12 | 37.55
CCCc1cnc(C)nc1N1CCC(Cn2cc(CN(C)C)nn2)CC1 | 18.6
O=C(O)C(F)(F)F.O=C(O)C(F)(F)F.O=C1[C@H]2CN(Cc3ccc(F)cc3)C[C@H]2CN1CCN1CCCC1 | -24.72
CN(C)C(=O)C1CCC2(CCN(C(=O)Nc3ccccc3)CC2)O1 (centres undefined) | 2.965
CCn1cc2c(n1)CN(Cc1ccc(F)cc1)CC2COCC1CC1.O=C(O)C(F)(F)F (centres undefined) | 11.94
COCCn1cncc1CN1CCCC(C)(c2ccccc2)C1 (centres undefined) | 16.9
CNC(=O)CN1CCC(CN(C)CCSc2ccccc2)CC1 | 4.331
CC(=O)c1c(C)nn(CC(=O)Nc2ccc(Br)cc2)c1C | 109.5
Cc1ccccc1OCCCNC(=O)C1(C)CC(=O)N2C=CC=CC2=N1 (centres undefined) | 54.27
Fc1ccccc1CC1CCN(Cc2ccccn2)CC1 | 29.36
COCCn1ccc(=O)c(OCC(=O)Nc2ccc(OC)cc2)c1C | 53.75
O=C(c1cc(-c2ccco2)cs1)N1CCOCC1 | 26.26

SMILES | Percent Effect [%]
CCN(C)C(=O)c1cc(-c2cn(C(C)C)cn2)n2ccccc12 | -58.24
CCN(CC)S(=O)(=O)N1CCCC1c1nnc2n1CCN(C)CC2 (centres undefined) | 42.64
CNc1cccc(C2CN(C(=O)CNS(C)(=O)=O)CCO2)n1 (centres undefined) | -23.18
Cc1cc(CN(C)Cc2csc(-c3ccc(C(C)C)cc3)n2)no1 | 47.23
CC(C)c1nc(C2CCCN2CCc2ccncc2)no1 (centres undefined) | -12.21
CCNc1ncc(C(=O)N[C@H](C(N)=O)c2ccccc2)cn1 | -10.46
O=C(c1c(F)cccc1F)N1CCC[C@@H]1Cn1c(=O)oc2ccccc21 | 34.56
CC(c1nnc(-c2ccccc2)o1)N1CCc2cncnc2C1 (centres undefined) | -7.255
COc1cc(C(=O)Nc2c(C)noc2C)ccc1C | 19.94
O=C(CCn1cccn1)N1CC[C@@H](c2ccc3ccccc3c2)[C@H](O)C1 | -1.48
Cn1cccc1C(=O)N1CCC2(CC1)COC(COc1ccccn1)C2.O=C(O)C(F)(F)F (centres undefined) | 9.973
Cc1nn(C)cc1CN1CCN(CC2(c3ccccc3)CC2)CC1 | 18.35
CNC(=O)C1CN(C(=O)c2cccs2)CCN(S(C)(=O)=O)C1 (centres undefined) | 18.15
CC(=O)NCCN1CCC(c2cccs2)CC1 | 5.988
CN(Cc1nnc(C2CC2)o1)Cc1ccccc1-c1ccccc1 | 24.56
OCCCN(CCn1cncn1)c1ccccc1 | -44.33
Cc1ccc(-c2nnc(CN3CCN(c4ccccn4)CC3)o2)cc1 | -16.82
CCc1ncc(CN[C@@H]2CCCN(C(C)=O)[C@H]2c2ccc(C)s2)cn1.Cl | 15.97
COc1c(CNCc2nnc3n2CCCCC3)c(C(C)C)nn1C.Cl | -4.214
CCC(=O)N1C[C@@H](C(=O)NC)[C@H](c2ccnc(N3CCCC3)n2)C1.Cl | 24.83
COc1nsc2nc(C3CCCN3C(C)=O)ccc12 (centres undefined) | 51.54
CCc1c(C(=O)Nc2ccc(F)c(C(=O)NC)c2)cnn1CC(C)C | 23.68
CCn1cnnc1C1CCN(C(=O)c2cccc(C)c2C)CC1 | -30.53
COc1ccc(C(=O)NCCC(N)=O)c(I)c1 | -0.6619
CCOC(=O)C1(Cc2ccccc2-c2ccccc2OC)CCNCC1.Cl | 1.496

SMILES | Percent Effect [%]
Cc1cc(O)nc(C2CN(CCO)CCO2)n1 (centres undefined) | -14.9
CCS(=O)(=O)N1CC(c2nc(-c3cccs3)no2)C1 | 8.063
Cc1noc(NC(=O)CCNC(=O)c2ccc(Br)cc2)n1 | -19.08
CC(=O)c1ccc(N2CCN(C(=O)c3cc(C(C)C)nn3C)CC2)cc1 | 16.14
Cn1ccnc1-c1ccc(NCCC2COc3ccccc3O2)nn1 (centres undefined) | 46.99
CC1CN(c2ccc(CNC(=O)NCCO)cn2)CCO1 (centres undefined) | 2.175
Cc1noc(C)c1CN1CCC(c2nnc(Cn3cccn3)n2C)CC1 | 16.69
C1CC(CN2C[C@@H]3C[C@@H](c4nnc(C5CC5)o4)O[C@@H]3C2)C1 | -19.97
CCCS(=O)(=O)N1CCCC(c2nc(-c3ccccc3)c[nH]2)C1 (centres undefined) | 56.46
CN1C[C@H](O)[C@]2(CCN(Cc3ccc(OC(F)(F)F)cc3)C2)S1(=O)=O | 30.47
Cc1nc(CN2CCC(N(C)Cc3nnc(C4CC4)n3C)C2)cs1 (centres undefined) | 55.81
CCc1ccc(CN2C[C@@H](c3nc(C)no3)C[C@H]3OCC[C@H]32)o1.O=C(O)C(F)(F)F | 28.15
O=C1CCC(c2nc(C3CCN(C(=O)C4CC4)CC3)no2)N1 (centres undefined) | 13.14
COCc1nc2cc(NCc3sc(C)nc3C)ccc2o1 | 97.37
Cc1ccc(S(=O)(=O)NCCNc2cc(-n3cccc3)ncn2)c(C)c1 | 53.05
Cn1ncc2c(N3CCCN(C(=O)c4ccsc4)CC3)ncnc21 | 16.86
CC(C)Oc1cccc(C(O)CNC(=O)NCc2cccs2)c1 (centres undefined) | 7.446
NC(=O)CSCC(=O)NCC1CCCC1 | -10.13
COc1cccc([C@@H]2CCN(Cc3cn(C)c4ccccc34)C[C@H]2O)c1 | -6.919
CCOC(=O)N1CCNC(c2cccs2)C1 (centres undefined) | -4.593
CC(C)(C)c1nc(CN(CCO)Cc2cc(Br)ccc2F)no1 | 21.92
NC(=O)NC(=O)CCN(Cc1ccccc1)CC1CCOCC1 | 53.84
CC(=O)N1CCc2[nH]cnc2C12CCN(C(=O)Cc1cccs1)CC2 | 5.963
Cl.Fc1ccc(F)c(CN2CCC(c3cc4ncccc4cn3)CC2)c1 | 106.2
